Compound activity deposited in PubChem by National Center for Advancing Translational Sciences (NCATS).
Most compounds without a hit are left out; they make up all but 11% or so of the library.
ALDH1A1 inh – inhibitors of human aldehyde dehydrogenase 1A1. P00352. Purified ALDH1A1, NADH fluorescence, propionaldehyde substrate. Potency, µM (titrated, usually from 75.3 µM), for the others: at the top dose activity, negative = inhibition, actives largely listed as inhibitors. actives 7.3% (n = 220,000);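 also: potency is read from the fitted curve at half-maximal effect; plate controls were no enzyme wells and a reference inhibitor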
HPGD inh – HPGD (human) dehydrogenase inhibition; Potency, µM, without a hit: at the highest dose activity change, negative = inhibition, actives largely listed as inhibitors; actives 4.3% (n = 150,000); purified HPGD, NADH fluorescence kinetic, PGE2 substrate; also: potency is read from the fitted curve at half-maximal effect
Target sequence (P15428 whole entry, looked up): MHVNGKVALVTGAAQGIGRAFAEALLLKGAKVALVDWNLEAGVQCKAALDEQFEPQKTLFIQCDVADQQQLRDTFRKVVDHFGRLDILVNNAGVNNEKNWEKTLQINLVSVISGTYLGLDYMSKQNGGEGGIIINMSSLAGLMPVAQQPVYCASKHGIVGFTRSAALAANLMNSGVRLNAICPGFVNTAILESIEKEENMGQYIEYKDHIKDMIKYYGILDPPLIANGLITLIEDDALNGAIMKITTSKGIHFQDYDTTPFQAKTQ
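20 nM HPGD preincubated 15 min at room temperature with compound in 50 mM Tris-HCl pH 8, 0.01% Tween 20. Started with 1 mM NAD+ and 30 uM prostaglandin E2; NADH fluorescence (360/450 nm) read 5 times over 30-s intervals, last minus first.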
PNC assembly inh – inhibitors of perinucleolar compartment assembly. PC3M PTB-GFP, PNC prevalence imaging, 16 h; hits give low values. activity change (PNC), negative = inhibition, % at 10 µM. actives 3.1% (n = 140,000);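 active = readout at or below -70, meaning at least 70% loss of cells showing the perinucleolar compartment, a nuclear body marking cancer cells; inconclusive = readout between -30 and a set limit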;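 also: plate controls were DMSO wells for no effect and camptothecin positive control wells for full effect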
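Read-out is percentage of cells bearing a perinucleolar compartment, from automated 20x imaging of fixed, Hoechst-stained PC3M PTB-GFP cells. Cells were seeded 4 h, then exposed 16 h to compound (23 nl of library stock) in duplicate plates.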
* marks the source's active call; other numbers are inactive results; ? = inconclusive; / = no result shown; [ ] = another dose, or the depositor's remark. Unless noted, calls follow the shape of the dose curve; as a rule, active = well fitted inhibition curve with a large enough effect (not every such curve was filed as active); inconclusive = small, poorly fitted or top-dose-only effect, or another doubt; inactive = no such curve, though single readings can be large or run the other way. Unless noted, % is scaled to controls: 0 for no effect and ±100 for the full control effect.

SMILES	ALDH1A1 inh	HPGD inh	PNC assembly inh
CCCn1c(SCC(=O)Nc2nc3ccccc3s2)nc2c1c(=O)n(C)c(=O)n2C	?	-3.5%	-111.3*
Cc1nc(N2CCN(Cc3ccccc3)CC2)nc2c1C(=O)CC(c1ccco1)C2 (configuration not stated)	22.4µM*	-18.4%	5.6
CCC1(C(=O)OC)NC(c2ccco2)C2C(=O)N(c3ccc(F)cc3)C(=O)C21 (configuration not stated)	17.8µM*	/	/
COc1ccc2c(c1)C(=O)[C@H](OC(=O)N[C@H]1CCCc3ccccc31)[C@@H](c1ccc(OC)c(Br)c1)O2	?	-10.4%	/
CC(C)Sc1nnc(NC(=O)C2CC2)s1	0.0501µM*	-25.5%	?
CCOC(=O)c1[nH]c2ccc(OC)cc2c1NC(=O)/C=C/c1ccc2c(c1)OCO2	21.8%	?	-22.4
CCN(C#N)c1nc(NC(C)C)nc(NC(C)(C)C)n1	-3.5%	/	/
CC1=CC(=O)C2C(C)(C)CCC[C@@]2(C)[C@@]1(O)CCc1ccoc1 (some centres not stated)	?	-8.5%	/
c1ccc(CCCNc2nnnc3ccccc23)cc1	-2.9%[13.5 µM]	-4.7%	/
NCCC(=O)N[C@H](Cc1cnc[nH]1)C(=O)O	10.4%	-7.9%	/
COc1ccc(/C=C2/C(=O)ON=C2c2ccccc2)cc1OC	22.4µM*	10µM*	-13.6
CCOc1ccc(N2C(=O)CC(N3CCOCC3)C2=O)cc1 (configuration not stated)	?	-9.2%	10.8
CC(=O)c1ccc(OC2C=CC(c3ccc(Cl)cc3)OC2CO)cc1 (configuration not stated)	1.0%[13.5 µM]	/	/
COc1cc(N2CCCC2)c(OC)cc1/C=C(/C#N)c1cccc(F)c1	?	-25.1%	-88.7*
COc1ccc(C(=S)Nc2ccc(C)cc2)cc1	?	22.4µM*	128.3
CCOC(=O)c1cc2cc(CC(=O)c3ccc(OCC)cc3O)ccc2o1	12.8%	-10.3%	23.1
O=C1SCC(c2ccccc2)=NN1Cc1ccccc1	?	-20.7%	-6.8
Cc1ccc(S(=O)(=O)N(C)C)cc1NC(=O)COC(=O)/C(=C/c1ccc(F)cc1)c1cccs1	?	-9.1%	?
NCCS(=O)O	-1.6%	-5.8%	/
CN(c1ccc(C(=O)N2CCCCC2)cc1)S(=O)(=O)c1ccccc1	1.8%	0.447µM*	22.4
Cc1ccc(S(=O)(=O)Nc2cc(NC(=O)CN3CCOCC3)ccc2Cl)cc1	17.8µM*	-10.9%	?
COc1ccc(CCNC(C)=O)cc1	7.8%	-3.5%	-29.7
COc1cccc(CNc2ccc(N3CCCCC3)cc2)c1OC	3.98µM*	-13.5%	-13.8
COc1ccc(Nc2nc(Cl)nc(N3CCN(c4ccc(OC)cc4)CC3)n2)cc1	-1.7%	/	/
Cc1ccc(-c2nc(CN(C)C3CCOC3)c(C)o2)s1 (configuration not stated)	-5.2%	/	/
SMILES	ALDH1A1 inh	HPGD inh	PNC assembly inh
COc1cccc(C2=CC(c3ccccc3)n3nnnc3N2)c1 (configuration not stated)	?	?	27.1
CCO	?	-4.6%	/
CC(=O)N/C(=C\c1ccc(Br)s1)C(=O)O	0.8%	/	/
CCCCC(=O)Nc1cc([N+](=O)[O-])ccc1Cl	0.4%	-3.4%	?
Nc1nccs1	-3.8%	-5.4%	/
Cc1ccccc1C(=O)Nc1sc(C)c(C)c1C(=O)c1ccccc1	?	31.6µM*	16.7
O=C(Nc1ccc(O)c2c(=O)cc(-c3ccccc3Cl)oc12)c1ccc(Br)cc1	-6.2%	1.12µM*	/
O=C(C1CC(c2ccc(F)cc2)=NO1)N1CCCc2ccccc21 (configuration not stated)	3.0%	-8.0%	8.7
CC1(C)CC(N=Cc2c(O)n(Cc3ccc4c(c3)OCO4)c(=O)c3ccccc23)CC(C)(C)N1	12.1%	/	/
CC(C)(C)c1ccc(O)c(CN(Cc2c(O)ccc3ccccc23)C2CCCCC2)c1	?	-15.3%	/
COc1ccc(NC(=O)C(c2ccc(OC)cc2)N(C)C(=O)CC2NC(=O)NC2=O)cc1 (configuration not stated)	8.8%	-9.9%	?
O=C(CNC(=S)NC(=O)c1ccccc1)c1ccccc1	?	-6.0%	?
O=P(O)(O)O[C@@H]1O[C@H](CO)[C@@H](O)[C@H](O)[C@@H]1O	5.1%[13.5 µM]	-1.4%	/
Cc1ccc(C2CC(=O)N3CN(c4ccc(Br)cc4)CSC3=C2C#N)o1 (configuration not stated)	?	?	-18.8
O=C(CSc1nnc(-c2ccccc2Cl)o1)N1CCCCC1	?	25.1µM*	1.8
O=C(c1ccc(Cl)c(S(=O)(=O)N2CCCC2)c1)N1CCN(c2ccccn2)CC1	-7.5%	-3.5%	16.6
Cc1cccc(Cn2c(SCCN3CCOCC3)nc3c2c(=O)n(C)c(=O)n3C)c1	?	-5.5%	-1.2
